Inconclusive results are not listed. Activity calls are given as the source filed them. How the source made its calls: active means hit-call score of the fitted dose curve at least 0.9, where 1 is the maximum; inconclusive means response in the unintended direction; inactive means score below 0.9.

Consider four compounds from PubChem BioAssay (EPA / NIEHS).

Assay [1] is described as follows: ArunA_CellTiter_hNP: Viability Assessment in the ArunA Biomedical's Oris Neural Crest (hNC) Cell Migration Assay (AID 2283753). Summed up: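 Viability read with CellTiter 96 Aqueous One after 72 h chemical exposure of human hNP1 neuroprogenitors, which were plated on Matrigel in LIF/bFGF medium 16 h beforehand. Endpoint fitted in positive direction relative to DMSO.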

Assay [2] can be described thus: ArunA_NOG_NucleusCount: ArunA Biomedical's Neurite Outgrowth (NOG) Assay for Nucleus Count (AID 2283756). In a few lines:
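Viable neuron count, from Hoechst nuclei passing size and intensity gates, imaged at 20x on differentiated H9-derived human neurons. Exposure lasted 48 h from seeding; activity was scored relative to DMSO.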

Assay [3] is described as follows: ArunA_NOG_NeuritesPerNeuron: ArunA Biomedical's Neurite Outgrowth (NOG) Assay for Neurites Per Neuron (AID 2283758). Summed up:
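Differentiated human H9-derived neurons exposed to chemicals for 48 h from seeding, then stained with Hoechst and βIII-tubulin/DyLight 488. Automated imaging counted neurites (processes >10 um) per valid neuron; loss of signal versus DMSO scored.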

The nature of assay [4]: ArunA_NOG_BranchPointsPerNeurite: ArunA Biomedical's Neurite Outgrowth (NOG) Assay for Branch Points Per Neurite (AID 2283759). In a few lines:
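Automated image analysis traced neurites (processes >10 um) from valid cell bodies after Hoechst and βIII-tubulin staining. hNN cells from H9 embryonic stem cells, 48 h exposure. Fitted bidirectionally against DMSO.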

A short description of assay [5]: ArunA_Migration_hNC: ArunA Biomedical's Oris Neural Crest (hNC) Cell Migration Assay (AID 2283755). Summed up: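 Calcein-AM fluorescence (ex494 nm/em 517 nm) in the stopper-defined detection zone quantifies migration of hNC cells after 72 h chemical exposure; 60,000 cells/well plated on Matrigel with LIF and bFGF, 16 h pre-incubation. DMSO baseline.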
Assay [6] can be described thus: ArunA_NOG_NeuriteLength: ArunA Biomedical's Neurite Outgrowth (NOG) Assay for Neurite Length (AID 2283757). Summed up:
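Total neurite length per neuron, from traced βIII-tubulin-labelled processes longer than 10 um on viable Hoechst-gated cells, was scored as decrease from DMSO. Cells were hESC (H9)-derived neurons given 48 h chemical exposure immediately after seeding.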

Assay [7] deals with chicken Androgen Receptor (AR), gene 422165. Briefly: ATG_chAR_XSP1: Attagene TRANS-FACTORIAL Multi-Species (XSP1) HepG2 Assay for chicken Androgen Receptor (AR) (AID 2283768). How it is done:
ATG_XSP1_multi-species_TRANS is a cell-based, multiplexed assay created by modifying the existing Attagene TRANS-FACTORIAL system to include a panel of nuclear receptors from some or all the following species: human (Homo sapiens), mouse (Mus musculus), frog (Xenopus laevis), zebrafish (Danio rerio), chicken (Gallus gallus), and turtle (Chrysemys picta). The ECOTOX-FACTORIAL format uses HepG2, a human liver cell line, with measurements taken at 24 hours after chemical dosing in a 24-well plate. Xsp1 included 3 nM 6-alpha-fluorotestosterone to partially stimulate the androgen receptor.ATG_chAR_XSP1 is one of 29 assay components measured or calculated from the ATG_XSP1_multi-species_TRANS assay. It is designed to make measurements of mRNA induction, a form of inducible reporter, as detected with fluorescence intensity signals by Reverse transcription polymerase chain reaction (RT-PCR) and Capillary electrophoresis technology.The assay endpoint ATG_chAR_XSP1 was analyzed in the positive analysis fitting direction relative to DMSO as the negative control and baseline of activity. […] Furthermore, this assay endpoint can be referred to as a primary readout, because this assay has produced multiple assay endpoints where this one serves a reporter gene function. […]

In assay [8] the test system is frog Androgen Receptor (AR), gene 399456. Briefly: ATG_frAR_XSP1: Attagene TRANS-FACTORIAL Multi-Species (XSP1) HepG2 Assay for frog Androgen Receptor (AR) (AID 2283770).

`ClC1(Cl)C2(Cl)C3(Cl)C4(Cl)C(Cl)(Cl)C5(Cl)C3(Cl)C1(Cl)C5(Cl)C24Cl` (stereo unspecified): the call in assay [1], in assay [2], in assay [3] and in assay [4] was inactive.

Usually AC50 stands for the concentration giving half of the maximal activity seen. Regarding `CC(C)(C)c1cc(O)ccc1O`, in assay [5], the AC50 was 35800 nM (active). In addition, the compound was called inactive in assay [2], in assay [6] and in assay [3].

For the compound `ClCC(Cl)CCl`, in assay [4], the result was inactive.

Take `C[C@]12CCC(=O)C[C@@H]1CC[C@@H]1[C@@H]2CC[C@]2(C)[C@@H](O)CC[C@@H]12`: the AC50 in assay [7] was 282 nM (active); in assay [8], 177 nM (active).
